{"source": "PubChem BioAssay AID1159580", "about": "(chemical genetic matrix, 2015)", "experiment": "chemical genetic growth profiling, strain panel (AID 1159580);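 note: tested at 20 µM; growth read once vehicle control cultures reached saturation at 30 °C; 1 = growth at the plate median or of vehicle wells; lower values mean less growth of the strain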", "settings": "growth OD", "note": "Screen size: about 5,500 compounds; about 2,000 (36%) were called active. Inconclusive results (about 18%) are left out. This is one part of the list. A number with no mark means an inactive call. Cut-off read from the data, not from the text of the source: active = normalized growth mostly below about 0.91 (no sharp cut-off); inconclusive = no clear call, values can overlap the other calls; inactive = mostly above about 0.92.", "data": [{"smiles": "O=C(O)CCCCC1CCSS1", "note": "(configuration not stated)", "values": [{"measurement": "normalized growth", "setting": "S. cerevisiae deletion strains, locus YJR075W, strain HOC1, active compounds read low", "value": 1}, {"measurement": "normalized growth", "setting": "S. cerevisiae deletion strains, locus YKL009W, strain mrt4, active compounds read low", "value": 0.978}, {"measurement": "normalized growth", "setting": "S. cerevisiae deletion strains, locus YKL068W, active compounds read low", "value": 1.01}, {"measurement": "normalized growth", "setting": "S. cerevisiae deletion strains, locus YKL085W, strain MDH1 (second series), active compounds read low", "value": 0.996}, {"measurement": "normalized growth", "setting": "S. cerevisiae deletion strains, locus YKL085W, strain MDH1, active compounds read low", "value": 0.996}, {"measurement": "normalized growth", "setting": "S. cerevisiae deletion strains, locus YKL160W, strain elf1, active compounds read low", "value": 0.988}, {"measurement": "normalized growth", "setting": "S. cerevisiae deletion strains, locus YKL190W, strain CNB1, active compounds read low", "value": 0.989}, {"measurement": "normalized growth", "setting": "S. cerevisiae deletion strains, locus YKR001C, strain vps1, active compounds read low", "value": 0.954}, {"measurement": "normalized growth", "setting": "S. cerevisiae deletion strains, locus YKR026C, strain gcn3, active compounds read low", "value": 0.965}, {"measurement": "normalized growth", "setting": "S. cerevisiae deletion strains, locus YKR091W, strain srl3, active compounds read low", "value": 0.982}, {"measurement": "normalized growth", "setting": "S. cerevisiae deletion strains, locus YLL001W, strain dnm1, active compounds read low", "value": 0.95}, {"measurement": "normalized growth", "setting": "S. cerevisiae deletion strains, locus YLL026W, active compounds read low", "value": 0.946}, {"measurement": "normalized growth", "setting": "S. cerevisiae deletion strains, locus YLL041C, strain sdh2, active compounds read low", "value": 0.976}, {"measurement": "normalized growth", "setting": "S. cerevisiae deletion strains, locus YLR027C, strain aat2, active compounds read low", "value": 0.973}, {"measurement": "normalized growth", "setting": "S. cerevisiae deletion strains, locus YLR039C, strain RIC1, active compounds read low", "value": 0.943}, {"measurement": "normalized growth", "setting": "S. cerevisiae deletion strains, locus YLR058C, strain SHM2, active compounds read low", "value": 0.968}, {"measurement": "normalized growth", "setting": "S. cerevisiae deletion strains, locus YLR102C, strain apc9, active compounds read low", "value": 0.984}, {"measurement": "normalized growth", "setting": "S. cerevisiae deletion strains, locus YLR113W, strain HOG1, active compounds read low", "value": 0.961}, {"measurement": "normalized growth", "setting": "S. cerevisiae deletion strains, locus YLR221C, strain rsa3, active compounds read low", "value": 0.963}, {"measurement": "normalized growth", "setting": "S. cerevisiae deletion strains, locus YLR258W, strain gsy2, active compounds read low", "value": 0.933}, {"measurement": "normalized growth", "setting": "S. cerevisiae deletion strains, locus YLR262C, strain YPT6 (second series), active compounds read low", "value": "0.839 (active)"}, {"measurement": "normalized growth", "setting": "S. cerevisiae deletion strains, locus YLR262C, strain YPT6, active compounds read low", "value": 0.969}, {"measurement": "normalized growth", "setting": "S. cerevisiae deletion strains, locus YLR268W, strain sec22, active compounds read low", "value": 1.06}, {"measurement": "normalized growth", "setting": "S. cerevisiae deletion strains, locus YLR320W, strain mms22, active compounds read low", "value": 0.98}, {"measurement": "normalized growth", "setting": "S. cerevisiae deletion strains, locus YLR330W, strain CHS5, active compounds read low", "value": 0.966}, {"measurement": "normalized growth", "setting": "S. cerevisiae deletion strains, locus YLR342W, strain FKS1 (second series), active compounds read low", "value": 0.945}, {"measurement": "normalized growth", "setting": "S. cerevisiae deletion strains, locus YLR342W, strain FKS1, active compounds read low", "value": 0.979}, {"measurement": "normalized growth", "setting": "S. cerevisiae deletion strains, locus YLR357W, strain rsc2, active compounds read low", "value": 0.901}, {"measurement": "normalized growth", "setting": "S. cerevisiae deletion strains, locus YLR370C, strain arc18, active compounds read low", "value": 0.986}, {"measurement": "normalized growth", "setting": "S. cerevisiae deletion strains, locus YLR371W, strain rom2, active compounds read low", "value": 0.973}, {"measurement": "normalized growth", "setting": "S. cerevisiae deletion strains, locus YLR384C, strain iki3, active compounds read low", "value": 0.977}, {"measurement": "normalized growth", "setting": "S. cerevisiae deletion strains, locus YLR418C, strain cdc73, active compounds read low", "value": 0.979}, {"measurement": "normalized growth", "setting": "S. cerevisiae deletion strains, locus YML016C, strain PPZ1, active compounds read low", "value": 0.982}, {"measurement": "normalized growth", "setting": "S. cerevisiae deletion strains, locus YML032C, strain rad52, active compounds read low", "value": 0.993}, {"measurement": "normalized growth", "setting": "S. cerevisiae deletion strains, locus YML120C, strain ndi1, active compounds read low", "value": 0.937}, {"measurement": "normalized growth", "setting": "S. cerevisiae deletion strains, locus YML124C, strain tub3, active compounds read low", "value": 0.98}, {"measurement": "normalized growth", "setting": "S. cerevisiae deletion strains, locus YMR058W, strain fet3, active compounds read low", "value": 0.968}, {"measurement": "normalized growth", "setting": "S. cerevisiae deletion strains, locus YMR078C, strain ctf18, active compounds read low", "value": 0.979}, {"measurement": "normalized growth", "setting": "S. cerevisiae deletion strains, locus YMR125W, strain sto1, active compounds read low", "value": 0.981}, {"measurement": "normalized growth", "setting": "S. cerevisiae deletion strains, locus YMR129W, active compounds read low", "value": 0.937}, {"measurement": "normalized growth", "setting": "S. cerevisiae deletion strains, locus YMR205C, strain PFK2, active compounds read low", "value": 0.921}, {"measurement": "normalized growth", "setting": "S. cerevisiae deletion strains, locus YMR223W, strain ubp8, active compounds read low", "value": 0.948}, {"measurement": "normalized growth", "setting": "S. cerevisiae deletion strains, locus YMR231W, strain pep5, active compounds read low", "value": 0.955}, {"measurement": "normalized growth", "setting": "S. cerevisiae deletion strains, locus YMR263W, strain SAP30, active compounds read low", "value": 0.981}, {"measurement": "normalized growth", "setting": "S. cerevisiae deletion strains, locus YMR307W, strain GAS1, active compounds read low", "value": 1.02}, {"measurement": "normalized growth", "setting": "S. cerevisiae deletion strains, locus YNL067W, strain RPL9B, active compounds read low", "value": 1.01}, {"measurement": "normalized growth", "setting": "S. cerevisiae deletion strains, locus YNL071W, strain lat1, active compounds read low", "value": 0.973}, {"measurement": "normalized growth", "setting": "S. cerevisiae deletion strains, locus YNL128W, strain TEP1, active compounds read low", "value": 0.962}, {"measurement": "normalized growth", "setting": "S. cerevisiae deletion strains, locus YNL153C, strain GIM3, active compounds read low", "value": 1}, {"measurement": "normalized growth", "setting": "S. cerevisiae deletion strains, locus YNL183C, strain NPR1, active compounds read low", "value": 0.842}, {"measurement": "normalized growth", "setting": "S. cerevisiae deletion strains, locus YNL209W, strain ssb2, active compounds read low", "value": 0.986}, {"measurement": "normalized growth", "setting": "S. cerevisiae deletion strains, locus YNL233W, strain BNI4, active compounds read low", "value": 1.01}, {"measurement": "normalized growth", "setting": "S. cerevisiae deletion strains, locus YNL248C, strain rpa49, active compounds read low", "value": 0.979}, {"measurement": "normalized growth", "setting": "S. cerevisiae deletion strains, locus YNL250W, strain rad50, active compounds read low", "value": 0.979}, {"measurement": "normalized growth", "setting": "S. cerevisiae deletion strains, locus YNL271C, strain bni1, active compounds read low", "value": 0.976}, {"measurement": "normalized growth", "setting": "S. cerevisiae deletion strains, locus YNL298W, strain CLA4, active compounds read low", "value": 0.928}, {"measurement": "normalized growth", "setting": "S. cerevisiae deletion strains, locus YNL307C, strain MCK1, active compounds read low", "value": 0.983}, {"measurement": "normalized growth", "setting": "S. cerevisiae deletion strains, locus YNL322C, strain KRE1 (second series), active compounds read low", "value": 0.97}, {"measurement": "normalized growth", "setting": "S. cerevisiae deletion strains, locus YNL322C, strain KRE1, active compounds read low", "value": 0.985}, {"measurement": "normalized growth", "setting": "S. cerevisiae deletion strains, locus YNR049C, strain mso1, active compounds read low", "value": 0.97}, {"measurement": "normalized growth", "setting": "S. cerevisiae deletion strains, locus YNR052C, strain pop2, active compounds read low", "value": 0.999}, {"measurement": "normalized growth", "setting": "S. cerevisiae deletion strains, locus YOL006C, strain TOP1, active compounds read low", "value": 1.04}, {"measurement": "normalized growth", "setting": "S. cerevisiae deletion strains, locus YOL012C, strain htz1", "value": 0.885}, {"measurement": "normalized growth", "setting": "S. cerevisiae deletion strains, locus YOL147C, strain pex11, active compounds read low", "value": 0.975}, {"measurement": "normalized growth", "setting": "S. cerevisiae deletion strains, locus YOR001W, strain rrp6, active compounds read low", "value": 0.962}, {"measurement": "normalized growth", "setting": "S. cerevisiae deletion strains, locus YOR061W, strain CKA2, active compounds read low", "value": 0.97}, {"measurement": "normalized growth", "setting": "S. cerevisiae deletion strains, locus YOR069W, strain VPS5, active compounds read low", "value": 0.986}, {"measurement": "normalized growth", "setting": "S. cerevisiae deletion strains, locus YOR070C, strain gyp1, active compounds read low", "value": 0.979}, {"measurement": "normalized growth", "setting": "S. cerevisiae deletion strains, locus YOR080W, strain dia2, active compounds read low", "value": 0.962}, {"measurement": "normalized growth", "setting": "S. cerevisiae deletion strains, locus YOR083W, strain WHI5, active compounds read low", "value": 0.989}, {"measurement": "normalized growth", "setting": "S. cerevisiae deletion strains, locus YOR106W, strain vam3, active compounds read low", "value": 0.957}, {"measurement": "normalized growth", "setting": "S. cerevisiae deletion strains, locus YOR136W, strain idh2, active compounds read low", "value": 0.969}, {"measurement": "normalized growth", "setting": "S. cerevisiae deletion strains, locus YOR144C, strain elg1, active compounds read low", "value": 0.973}, {"measurement": "normalized growth", "setting": "S. cerevisiae deletion strains, locus YOR184W, strain ser1, active compounds read low", "value": 0.973}, {"measurement": "normalized growth", "setting": "S. cerevisiae deletion strains, locus YOR231W, strain MKK1, active compounds read low", "value": 0.892}, {"measurement": "normalized growth", "setting": "S. cerevisiae deletion strains, locus YOR265W, strain rbl2, active compounds read low", "value": 0.973}, {"measurement": "normalized growth", "setting": "S. cerevisiae deletion strains, locus YOR270C, strain vph1, active compounds read low", "value": 1.02}, {"measurement": "normalized growth", "setting": "S. cerevisiae deletion strains, locus YOR290C, strain snf2, active compounds read low", "value": 0.91}, {"measurement": "normalized growth", "setting": "S. cerevisiae deletion strains, locus YOR316C, strain cot1, active compounds read low", "value": 0.986}, {"measurement": "normalized growth", "setting": "S. cerevisiae deletion strains, locus YPL051W, strain arl3, active compounds read low", "value": 0.981}, {"measurement": "normalized growth", "setting": "S. cerevisiae deletion strains, locus YPL055C, strain LGE1, active compounds read low", "value": 1}, {"measurement": "normalized growth", "setting": "S. cerevisiae deletion strains, locus YPL078C, strain atp4, active compounds read low", "value": 0.99}, {"measurement": "normalized growth", "setting": "S. cerevisiae deletion strains, locus YPL106C, strain sse1, active compounds read low", "value": 0.965}, {"measurement": "normalized growth", "setting": "S. cerevisiae deletion strains, locus YPL240C, strain hsp82, active compounds read low", "value": 0.97}, {"measurement": "normalized growth", "setting": "S. cerevisiae deletion strains, locus YPL241C, strain CIN2, active compounds read low", "value": 0.98}, {"measurement": "normalized growth", "setting": "S. cerevisiae deletion strains, locus YPL256C, strain CLN2, active compounds read low", "value": 0.94}, {"measurement": "normalized growth", "setting": "S. cerevisiae deletion strains, locus YPR119W, strain clb2, active compounds read low", "value": 0.977}, {"measurement": "normalized growth", "setting": "S. cerevisiae deletion strains, locus YPR141C, strain kar3, active compounds read low", "value": 0.985}, {"measurement": "normalized growth", "setting": "S. cerevisiae deletion strains, locus YPR163C, strain tif3, active compounds read low", "value": 0.989}, {"measurement": "normalized growth", "setting": "S. cerevisiae deletion strains, locus YPR167C, strain met16, active compounds read low", "value": 0.988}, {"measurement": "normalized growth", "setting": "S. cerevisiae deletion strains, strain wtn01, active compounds read low", "value": 1}, {"measurement": "normalized growth", "setting": "S. cerevisiae strains, strain wild type, active compounds read low", "value": 0.978}]}]}
